# Source: PubChem BioAssay (NCI)
# This is part of a sample that, as a whole, favours compounds with a hit. Of some 79,000 tested, about 15% had one in any assay. A number with no mark means an inactive call. The source made the active and inactive calls. No stated cut-off is given here; in the data, active means growth inhibition above about 70%; inactive means the rest.
# What was measured:
# [1] = NCI Yeast Anticancer Drug Screen. Data for the rad50 strain (AID 155);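 further: 0% = growth of vehicle-only cultures of the same strain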; conditions: S. cerevisiae rad50 strain growth inhibition, active compounds read high
# Procedure, shortened: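 Inhibition values express reduced yeast growth in compound-treated cultures relative to vehicle-treated controls.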
# [2] = NCI Yeast Anticancer Drug Screen. Data for the mec2-1 strain (AID 157); conditions: S. cerevisiae mec2-1 strain, active compounds read high
# Procedure, shortened: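 mec2-1 yeast strain, carrying an alteration in DNA damage repair or cell cycle control, was exposed to compounds; growth inhibition was measured relative to vehicle-treated controls.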
# [3] = NCI Yeast Anticancer Drug Screen. Data for the sgs1 mgt1 strain (AID 161);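 further: 0% = growth of cultures given vehicle only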; conditions: S. cerevisiae sgs1 mgt1 strain, active compounds read high
# Procedure, shortened: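 This yeast growth screen uses a strain with defined DNA-repair lesions; compound-treated growth is compared with vehicle-treated growth.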
# [4] = NCI Yeast Anticancer Drug Screen. Data for the cln2 rad14 strain (AID 165);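 further: 0% = growth equal to vehicle treated cultures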; conditions: S. cerevisiae cln2 rad14 strain, active compounds read high
# Procedure, shortened: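 Yeast carrying cln2 and rad14 alterations (cell cycle control and DNA damage repair) were exposed to compounds. Growth inhibition was measured against vehicle-treated controls.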
# [5] = NCI Yeast Anticancer Drug Screen. Data for the bub3 strain (AID 167); conditions: S. cerevisiae bub3 mutant strain, active compounds read high
# Procedure, shortened: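 Steps: expose the mutant yeast strain to compound; grow alongside vehicle-treated cultures; measure growth; express inhibition against the vehicle cultures.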
# [6] = NCI Yeast Anticancer Drug Screen. Data for the mlh1 rad18 strain (AID 175); conditions: S. cerevisiae mlh1 rad18 strain growth inhibition, active compounds read high
# Procedure, shortened: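 Growth inhibition of the yeast strain was measured after compound exposure and expressed relative to vehicle-treated controls. The strain carries defined defects in DNA damage repair.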
# [7] = at 5.0 µM (retest, dose inferred, filed as 0.5)
# [8] = at 50.0 µM (retest, dose inferred, filed as 5.0)
Compound,"growth inhibition [1, 7]","growth inhibition [1, 8]",growth inhibition ([1]; at 50.0 µM),"growth inhibition [2, 7]","growth inhibition [2, 8]",growth inhibition ([2]; at 50.0 µM),"growth inhibition [3, 7] [%]","growth inhibition [3, 8]",growth inhibition ([3]; at 50.0 µM),"growth inhibition [4, 7] [%]","growth inhibition [4, 8]",growth inhibition ([4]; at 50.0 µM),"growth inhibition [5, 7] [%]","growth inhibition [5, 8]",growth inhibition ([5]; at 50.0 µM),"growth inhibition [6, 7]","growth inhibition [6, 8]",growth inhibition ([6]; at 50.0 µM)
CCCCCCCCCC[N+](C)(C)CCC[N+](C)(C)CCCCCCCCCC,42%,93% (active),89.5% (active),20%,88% (active),91.2% (active),37,98% (active),88.3% (active),32,88% (active),78.2% (active),31,95% (active),62.6%,31%,89% (active),61.8%
CC(C)(C)N=C=NC(c1ccccc1)(c1ccccc1)c1ccccc1,-3%,-21%,-1.9%,-9%,-7%,-6.1%,-6,-24%,2.45%,-1,-18%,42.5%,-6,-22%,4.5%,11%,1%,-3.25%
CCCCCCCCN(CCCCCCCC)CC(O)c1cc(-c2ccc(OC)cc2)nc2cc(Cl)ccc12 (configuration not stated),-2%,81% (active),42.5%,8%,86% (active),92.5% (active),17,85% (active),48.6%,8,76% (active),84% (active),12,85% (active),75.7% (active),7%,84% (active),89% (active)
CCCC(CC)c1c(O)c(O)c(C(CC)CCC)c(C(CC)CCC)c1C(CC)CCC (configuration not stated),4%,76% (active),95.5% (active),-12%,52%,97.3% (active),-10,76% (active),97.9% (active),18,72% (active),97.7% (active),-1,59%,97.2% (active),-13%,87% (active),96% (active)
CCN(CC)c1ccc(N=Nc2ccc(Br)cn2)c(O)c1,-1%,51%,96.8% (active),-4%,84% (active),95.5% (active),-3,79% (active),97.1% (active),-2,46%,94.7% (active),1,71% (active),97.2% (active),-1%,77% (active),97.2% (active)
CN(C)c1ccccc1CC(c1c[nH]c2ccccc12)c1c[nH]c2ccccc12,82% (active),90% (active),84.8% (active),73% (active),93% (active),89.5% (active),67,91% (active),87.6% (active),50,94% (active),86.2% (active),66,91% (active),85.2% (active),92% (active),87% (active),82% (active)
Nc1ncnc2c1c(-c1ccc(Cl)cc1)cn2-c1ccccc1,21%,62%,51.2%,11%,52%,30.1%,42,82% (active),85.2% (active),2,35%,45%,13,65%,48.7%,13%,76% (active),26.7%
O=Nc1c2n[nH]c1CCCCCCCCC2,24%,99% (active),99.4% (active),45%,99% (active),99.4% (active),56,99% (active),99.5% (active),23,99% (active),99.5% (active),37,99% (active),99.3% (active),75% (active),99% (active),96.8% (active)
Cc1cc(CN(Cc2ccccc2)Cc2nc3ccccc3[nH]2)c(O)c(CN(Cc2nc3ccccc3[nH]2)Cc2nc3ccccc3[nH]2)c1,7%,44%,73% (active),-3%,24%,72.5% (active),1,70% (active),94.3% (active),-5,59%,67.3%,3,66%,27.9%,2%,79% (active),93.3% (active)
CCCCCN(CCCCC)C(C)C(=O)c1ccc2cc(Br)c3ccccc3c2c1 (configuration not stated),17%,61%,93.9% (active),9%,46%,90.4% (active),13,71% (active),90.7% (active),-2,42%,88.7% (active),14,66%,87.1% (active),7%,63%,95.5% (active)
CC(=O)N(/C=C\c1sc2ccccc2[n+]1C)c1ccccc1,38%,96% (active),90.5% (active),27%,98% (active),87.5% (active),61,89% (active),84% (active),33,65%,89.8% (active),27,98% (active),91.3% (active),54%,97% (active),90.6% (active)
N=c1ccc2c(c1)[nH]c1c3ccccc3[nH]c3cccc2c31,81% (active),98% (active),81.8% (active),27%,98% (active),84% (active),23,98% (active),89.1% (active),21,98% (active),90% (active),18,98% (active),88.3% (active),33%,97% (active),87% (active)
Cc1ccccc1P(=O)(c1ccccc1C)c1ccccc1C,16%,31%,0.55%,16%,28%,12.9%,10,42%,13.1%,11,51%,32.6%,24,24%,32.5%,15%,45%,4.35%
COc1ccc(/C(Cl)=C(\C=O)c2ccc(Cl)cc2)cc1OC,6%,61%,4.15%,-8%,35%,13.4%,-17,56%,21.6%,7,49%,0.1%,4,70% (active),13.6%,-5%,68%,24.1%
O=[N+]([O-])c1cccc(C=Nc2ccccc2O)c1,22%,34%,63.1%,12%,31%,41.8%,13,35%,52.7%,-4,7%,17.6%,23,82% (active),76% (active),24%,48%,70.8% (active)
CCOC(=O)C1C(c2cccc(OC)c2O)c2cc3c(cc2OC1(C)N1CCCC1)OCO3 (configuration not stated),-3%,21%,31.2%,1%,15%,16.4%,-2,39%,34.5%,-5,-4%,2.55%,1,25%,24.9%,-4%,27%,50.5%
O=C1C(Br)CCC1(c1ccccc1)c1ccccc1 (configuration not stated),5%,91% (active),97% (active),6%,93% (active),97.2% (active),4,97% (active),98% (active),4,78% (active),78.8% (active),-10,94% (active),95.7% (active),3%,96% (active),98.2% (active)
Oc1cc2c(cc1C(c1ccc(Cl)cc1)N1CCOCC1)OCO2 (configuration not stated),1%,98% (active),99% (active),-1%,99% (active),99.2% (active),7,99% (active),99% (active),-8,83% (active),96.5% (active),-7,98% (active),98.9% (active),0%,99% (active),98.8% (active)
O=C(CBr)Nc1ccc(Cc2ccc(NC(=O)CBr)cc2)cc1,11%,-4%,97.3% (active),20%,0%,98.7% (active),35,-4%,98.2% (active),24,-2%,97.1% (active),17,0%,98.1% (active),25%,1%,97.2% (active)
